# Bioassay records deposited in PubChem by National Center for Advancing Translational Sciences (NCATS).
# An excerpt weighted towards active compounds, which were near 12% of everything screened.
# PLK1 PBD block: qHTS for Inhibitors of PLK1-PDB (polo-like kinase 1 - polo-box domain): Primary Screen. Potency, µM, usual class: inhibitors. Plk1 PBD binding of FITC phosphopeptide, fluorescence polarization. Serine/threonine-protein kinase PLK1 (Homo sapiens), P53350. actives 2.8% (n = 360,000). AID 720504, 2013; further: series mostly up to about 57 µM; nearly all actives have a fitted effect of over 65% in size
# Sfp inh: qHTS Assay for Inhibitors of Bacillus subtilis Sfp phosphopantetheinyl transferase (PPTase) | 4'-phosphopantetheinyl transferase ffp (Bacillus subtilis), Q9F4F7 | Biochemical Sfp PPTase activity, qHTS | Potency, µM, hits mostly inhibitors | actives 3.5% (n = 310,000) | AID 1490, 2009;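 further: the enzyme is Sfp with the accession as filed and its product quenches rhodamine fluorescence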
#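 Buffer: 50 mM Hepes-Na pH 7.6, 10 mM MgCl2, 0.01% Nonidet P-40, 0.01% BSA. Enzyme 15 nM, pre-exposed to compound 15 min; substrates then added and fluorescence change tracked over 30 min.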
# RORg inh: qHTS for inhibitors of ROR gamma transcriptional activity; Potency, µM (top dose mostly 53.6 µM), most hits filed as inhibitors; Nuclear receptor ROR-gamma (Mus musculus), P51450; Drosophila S2 Gal4-RORgamma UAS-luciferase reporter, 20 h; actives 5.4% (n = 310,000); further: nearly all actives have a fitted effect of over 60% in size
#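 Stably transfected Drosophila Schneider cells are the test system, with ROR gamma fused to Gal4 and luciferase under UAS control; luminescence is read after 20 hr of 700 uM copper sulfate induction at ambient temperature.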
# ALDH1A1 inh: qHTS Assay for Inhibitors of Aldehyde Dehydrogenase 1 (ALDH1A1); Aldehyde dehydrogenase 1A1 (Homo sapiens), P00352; Purified ALDH1A1, NADH fluorescence, propionaldehyde substrate; Potency, µM (highest dose often 75.3 µM), hits mostly inhibitors; actives 7.3% (n = 220,000); AID 1030, 2008; active means well fitted inhibition curve with a large enough effect, not every such curve was filed as active; inconclusive means small, poorly fitted or top-dose-only effect, or another doubt; inactive means no such curve, though single readings can be large or run the other way
# Target sequence (P00352 whole entry, looked up): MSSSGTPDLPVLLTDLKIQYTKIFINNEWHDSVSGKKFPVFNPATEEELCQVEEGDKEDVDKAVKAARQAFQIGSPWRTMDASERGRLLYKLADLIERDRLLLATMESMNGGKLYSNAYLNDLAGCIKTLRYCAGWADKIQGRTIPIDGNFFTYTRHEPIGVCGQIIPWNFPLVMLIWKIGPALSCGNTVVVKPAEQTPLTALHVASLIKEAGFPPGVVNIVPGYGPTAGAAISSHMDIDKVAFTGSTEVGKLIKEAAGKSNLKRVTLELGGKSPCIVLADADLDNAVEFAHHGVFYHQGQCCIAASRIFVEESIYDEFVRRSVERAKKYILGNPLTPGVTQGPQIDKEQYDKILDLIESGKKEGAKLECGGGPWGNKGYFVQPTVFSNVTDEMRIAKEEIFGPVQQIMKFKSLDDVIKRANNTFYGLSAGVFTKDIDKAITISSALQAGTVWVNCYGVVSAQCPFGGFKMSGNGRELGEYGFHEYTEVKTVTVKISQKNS
# Gal4-VP16 FLuc: VP16 counterscreen qHTS for inhibitors of ROR gamma transcriptional activity | Drosophila S2 Gal4-VP16 UAS-luciferase, luminescence, 20 h | Potency, µM (doses to about 53.6 µM), actives largely listed as inhibitors | actives 3.5% (n = 310,000);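 further: Gal4-VP16 expression switched on by copper sulfate through the metallothionein promoter; nearly all actives have a fitted effect of over 50% in size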
# Numbers stand for hits; 0 = inactive; ? = inconclusive; - = no result given; [ ] = remark or other dose. Unless noted, the call rests on the fitted dose curve; in most records, active means well fitted curve in the direction sought with a large enough effect; inconclusive means small, poorly fitted or top-dose-only effect, or another doubt; inactive means no such curve, though single readings can be large; an effect the other way counts as inactive or inconclusive.
SMILES,PLK1 PBD block,Sfp inh,RORg inh,ALDH1A1 inh,Gal4-VP16 FLuc
COC(=O)c1ccc(C(NC(=O)OCc2ccccc2)/C(=C/[C@@H](C)C(=O)Nc2ccc(OC)cc2)c2cccnc2)cc1 (stereo not given in full),-,0,0,0,0
CCN(CC)S(=O)(=O)c1ccc(O)c(NC(=O)COc2ccc(S(=O)(=O)N3CCOCC3)cc2)c1,24µM,-,-,-,-
O=C(Nc1cc(S(=O)(=O)N2CCOCC2)ccc1N1CCCCC1)c1ccccc1,0,-,-,-,-
O=C(c1ccc2ccccc2c1)C1CCCN(S(=O)(=O)c2cccnc2)C1 (stereo not given),0,0,0,25.1µM,?
O=C(CN1CCc2ccccc21)NC(=O)NCc1ccccc1,26.7µM,0,?,7.08µM,0
Cc1cc(C)c2cc(C#N)c(NCCNC(=O)c3ccncc3)nc2c1,0,-,-,-,-
Clc1ccccc1-c1ccc2ncnc(NC3CCNCC3)c2c1,-,0,0,0,0
Cc1ccc(NNC(=O)Nc2ccc(Cl)cc2)nn1,6µM,8.9µM,0,-,0
CCc1cc2cc(C)cc(C)c2[nH]c1=S,0,56.2µM,7.08µM,0,0
O=C(CN1CCN(Cc2ccc(Cl)cc2)CC1)N/N=C/C=C/c1ccccc1[N+](=O)[O-],0,0,0,?,0
COc1ccc(C#Cc2cnc3c(c2)C(=O)N([C@H](C)CO)C[C@@H](C)[C@H](CN(C)C(=O)CN(C)C)O3)cc1,0,-,-,-,-
O=C(/C=C/c1ccccc1[N+](=O)[O-])Nc1cc(S(=O)(=O)N2CCOCC2)ccc1N1CCOCC1,0,-,-,-,-
Cn1nc(C(C)(C)C)cc1C(=O)N1CCCCC1c1cc(C(=O)NCc2cccnc2)no1 (stereo not given),0,-,-,-,-
COc1cc([C@H]2Oc3cc([C@H]4Oc5cc(O)cc(O)c5C(=O)[C@@H]4O)ccc3O[C@@H]2CO)ccc1O,0,0,0,14µM,0
O=C(CC12CC3CC(CC(C3)C1)C2)NCc1ccc(F)cc1,30µM,0,0,-,0
CCCCOn1c(C)c(C(C)=O)c2c3no[n+]([O-])c3ccc21,0,0,0,0,0
COC(=O)c1ccccc1NC(=O)CN1C(=O)NC2(CCCCCCC2)C1=O,0,-,-,-,-
C=CCn1c(CCc2cc(C(C)(C)C)c(O)c(C(C)(C)C)c2)n[nH]c1=S,0,0,2.5µM,0,7.9µM
CCCCCc1ccc(OCCCC[n+]2ccc(C)cc2)c(CCCCC)c1,0,50µM,2µM,0,2.8µM
CC(C)(C)OC(=O)[C@H](Cc1ccccc1)NC(=O)c1[nH]cnc1C(=O)Nc1ccc(Cl)cc1,0,0,4µM,-,8.9µM
C[C@@]12CC[C@@H]3c4ccc(O)cc4CC[C@H]3[C@H]1C[C@@H](O)[C@H]2O,-,0,0,0,0
COc1ccc(NC(=S)N2CCC(Cc3ccccc3)CC2)cc1,0,0,8.91µM,-,?
CC(C)Oc1cccc(-c2nnc(SCC(=O)Nc3ccc4c(c3)OCCO4)n2N)c1,0,0,0,13µM,0
CCCCC(=O)Nc1sc2c(c1C#N)CC(C)(C)OC2,27µM,0,0,0,0
COc1cc(NC(=S)N2CCC(C(O)(c3ccccc3)c3ccccc3)CC2)cc(OC)c1,0,0,14.1µM,0,?
SMILES,PLK1 PBD block,Sfp inh,RORg inh,ALDH1A1 inh,Gal4-VP16 FLuc
CN(CC(=O)Nc1ccccc1C(F)(F)F)Cc1c(O)ccc2ccccc12,11.9µM,0,0,-,0
COc1cccc(Nc2nc(C(N)C3CCCCC3)cs2)n1 (stereo not given),0,-,-,-,-
CCc1c(C)c(C#N)c2nc3ccccc3n2c1Cl,-,0,2.82µM,0,0
CCCc1ncc(C(O)(c2ccccc2)c2ccccc2)n1C,0,0,14µM,0,0
CCOc1ccc(N(Cc2ccc(C(=O)O)cc2)S(=O)(=O)c2ccc(C)cc2)cc1,0,0,0,-,0
CCOC(=O)c1ccc(Nc2cc(C)nc3ncnn23)cc1,0,0,0,10µM,0
COc1ccc(NC(=O)C2CCCO2)cc1 (stereo not given),0,0,0,0,0
CC1O[C@@H](O[C@H]2C(Oc3cc(O)c4c(c3)OC(c3ccc(O)cc3)CC4=O)OC(CO)C(O)C2O)C(O)C(O)C1O (stereo not given in full),-,0,0,0,0
